From the supplement of paper PMC10941209
A number with no mark means an inactive call.

Tested on: Toxoplasma gondii RH 2F1 tachyzoites (intracellular in HFF)
Test: parasite survival relative to DMSO control; higher = less antiparasitic activity, active = 20 or less
Settings: 1 µM; 72 h
Outline: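 Toxoplasma gondii RH-2F1 tachyzoites expressing β-galactosidase (5 × 10^3 per well) were used to infect HFF cells at 5 × 10^3 cells/well in 96-well plates for 3 h in D2 medium. Cells then received compound at 1 μM for 72 h at 37°C in 5% CO2, were lysed for 15 min, and were given CPRG, with absorbance at 570 nm read after 30 min. Survival denotes this signal as a percentage of DMSO-treated infected controls. Each value reflects 2 or more biological replicates.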

Row | SMILES | parasite survival
1 | O=C(CC1Sc2ncnn2C1=O)Nc1ccc(Br)cc1 (centres undefined) | 28.1%
2 | CC[N+]1(C/C2=C/CCCCCC2)CCC(NC(=O)C2c3cc(Cl)ccc3Oc3ccc(Cl)cc32)CC1 (centres undefined) | 59.8%
3 | CCN(CC)CCCC(C)Nc1ccnc2cc(Cl)ccc12 (centres undefined) | 70.6%
4 | COc1cc(C)c2c(Oc3cccc(C(F)(F)F)c3)c(OC)cc(NC(C)CCCN)c2n1 (centres undefined) | 27.2%
5 | COc1cc2c(O)c3c(c(-c4ccc5c(c4)OCO5)c2cc1OC)C(=O)OC3 | 46.1%
6 | CCCC(=O)OCCc1ccccc1 | 57%
7 | NC[C@H]1OB(O)c2c(OCCCO)cccc21 | 54.2%
8 | NC(=O)c1ccccc1NC(=O)c1ccc(C(=O)Nc2ccccc2C(N)=O)cc1 | 39.5%
9 | CC1=C(/C=C/C(C)=C/C=C/C(C)=C/C(=O)Nc2ccc(O)cc2)C(C)(C)CCC1 | 35.7%
10 | Cc1nc(Nc2ccc(F)cc2)nc(N2CCc3ccccc3C2C)c1C (centres undefined) | 20.5%
11 | O=C(O)CSc1cc(NS(=O)(=O)c2cccc3cccnc23)c2ccccc2c1O | 60.2%
12 | CCc1nc2ccc(Cl)cn2c1C(=O)NCc1ccc(N2CCC(c3ccc(OC(F)(F)F)cc3)CC2)cc1 | 28.9%
13 | O=C1NC(=S)N/C1=C\c1cc(Br)cc(Br)c1O | 71.6%
14 | C[C@@H](NC(=O)c1ccccc1-c1ccccc1)B(O)O | 43.9%
15 | c1cnc(NCc2ccc(CNc3ncccn3)cc2)nc1 | 71.1%
16 | Fc1ccc(-c2nc(-c3c[nH]c4ccc(Br)cc34)[nH]c2-c2ccc(F)cc2)cc1 | 36.6%
17 | CCNC(=O)Nc1cc2c(-c3ccnc(C)c3)ccc(CNC(=O)OC)c2cn1 | 31.9%
18 | O=C(Nc1ccccc1C(=O)O)c1cccc(Oc2ccccc2)c1 | 39.4%
19 | O=P(O)(O)C(CCCc1cccc(Oc2ccccc2)c1)S(=O)(=O)O (centres undefined) | 65.2%
20 | Cc1nc(-c2ccc(C3N(C)c4ccc(F)cc4C(=O)N3c3ccccc3)s2)cs1 (centres undefined) | 59.2%
21 | O=C1C=C(c2ccccc2)S(=O)(=O)c2ccccc21 | 44.4%
22 | N[C@@H]1CN(c2c(F)cc3c(=O)c(C(=O)O)cn([C@@H]4C[C@@H]4F)c3c2Cl)CC12CC2 | 51.8%

Row | SMILES | parasite survival
23 | CC(C)Cn1c(=O)n(C)c(=O)c2c(-c3cncn3C)n(Cc3cccc4ccccc34)nc21 | 68.5%
24 | O=C(O)C(Cc1c[nH]c2ccccc12)N1C(=O)c2ccccc2C1=O (centres undefined) | 46.6%
25 | CN(C)CCCNC(=O)c1ccc(-c2cc(O)c3ncccc3c2)cc1 | 81.2%
26 | C[C@H](NC(CC(=O)c1ccccc1C(F)(F)F)C(=O)O)c1ccccc1 (some centres undefined) | 63%
27 | Cc1cc(Nc2ccc(F)cc2)nc(SCc2nc3ccccc3[nH]2)n1 | 42.4%
28 | NC(=O)c1ccc(I)c([N+](=O)[O-])c1 | 59.1%
29 | COc1ccc(CNC(=O)C(NS(=O)(=O)c2ccc3nc(C)sc3c2)C(C)C)cc1 (centres undefined) | 56.4%
30 | CCC(C)n1ncn(-c2ccc(N3CCN(c4ccc(OCC5COC(Cn6cncn6)(c6ccc(Cl)cc6Cl)O5)cc4)CC3)cc2)c1=O (centres undefined) | 3.93% (active)
31 | CCc1cc(CCC(=O)Nc2ccccc2O)c(O)nc1C | 70.1%
32 | COC1CC2CCC(C)C(O)(O2)C(=O)C(=O)N2CCCCC2C(=O)OC(C(C)CC2CCC(OCCO)C(OC)C2)CC(=O)C(C)/C=C(\C)C(O)C(OC)C(=O)C(C)CC(C)/C=C/C=C/C=C/1C (centres undefined) | 56.8%
33 | N=C(N)c1ccc(COc2ccc(Cl)cc2)cc1 | 54.6%
34 | O=C(O)c1ccc(-n2nc(-c3ccccc3O)nc2-c2ccccc2O)cc1 | 25.7%
35 | Oc1ccc(NCc2ccccc2OCc2ccccc2)cc1 | 39.5%
36 | O=C(Nc1ccc(Cl)c(C(F)(F)F)c1)C(CCCl)C(=O)Nc1ccc(Cl)c(C(F)(F)F)c1 | 15.6% (active)
37 | COc1ccc(NC(=O)CC2Sc3ncnn3C2=O)cc1 (centres undefined) | 22.1%
38 | CC(=O)N1CCN(c2ccc(OCC3COC(Cn4ccnc4)(c4ccc(Cl)cc4Cl)O3)cc2)CC1 (centres undefined) | 58.4%
39 | O=C(O)[C@H]1C2CCC(CC2)[C@@H]1Nc1nc(-c2c[nH]c3ncc(F)cc23)ncc1F | 44.8%
40 | CCOCc1nc2c(N)nc3ccccc3c2n1CC(C)(C)O | 55.5%
41 | CCc1oc2ccccc2c1C(=O)c1ccc(O)cc1 | 29.1%
42 | Nc1cccc(-c2nc(N)nc(NC3Cc4ccccc4C3)n2)c1 | 42.3%
43 | CN1c2ccc(Cl)cc2N(c2ccccc2)C(=O)c2cn(Cc3ccc(CN4CCOCC4)cc3)nc21 | 44%
44 | COCCn1cnc2c(O)nc(Nc3ccccc3)nc21 | 67%

Row | SMILES | parasite survival
45 | Cc1onc(-c2ccccc2Cl)c1C(=O)N[C@@H]1C(=O)N2[C@@H]1SC(C)(C)[C@@H]2C(=O)O | 50.5%
46 | N#CCN1C(=O)COc2cc(F)c(N3C(=O)c4ccccc4C3=O)cc21 | 67.4%
47 | Oc1c(C(Nc2nc3ccccc3s2)c2ccc(OC(F)F)cc2)ccc2cccnc12 (centres undefined) | 4.28% (active)
48 | COc1ccc2c(c1OC)C(=O)OC2C1c2c(cc3c(c2OC)OCO3)CCN1C (centres undefined) | 68.3%
49 | Fc1ccc(-n2cc(Cn3c(-c4cccc(F)c4)nc4ccccc43)nn2)cc1 | 50.1%
50 | O=S(=O)(NCB(O)O)c1cc2c(Cl)ccc(Cl)c2s1 | 54.4%
51 | C[C@H](Cn1cnc2c(N)ncnc21)OCP(=O)(O)O | 76.3%
52 | CCOc1ccc(/C=N/NC(=O)C2CC2c2ccc(C(C)(C)C)cc2)cc1OCC (centres undefined) | 51.6%
53 | Cc1ncc([N+](=O)[O-])n1CC(O)CN1CCOCC1 (centres undefined) | 52.5%
54 | O[C@@](Cn1cnnn1)(c1ccc(F)cc1F)C(F)(F)c1ccc(-c2ccc(OCC(F)(F)F)cc2)cn1 | 28.8%
55 | Cc1cc(C)n2nc(C(=O)NS(=O)(=O)c3c(C)cccc3OC(F)(F)F)nc2n1 | 45.7%
56 | CC(=O)N1c2ccccc2NC2=C(C(=O)CC(C)(C)C2)C1c1ccc(OCc2ccccc2)cc1 (centres undefined) | 46.7%
57 | CCc1nc(N)nc(N)c1C#CCc1ccccc1 | 5.77% (active)
58 | OC(Cn1cncn1)(Cn1cncn1)c1ccc(F)cc1F | 46%
59 | COc1cccc(N2CCN(C3=Nc4c(F)cccc4[C@H](CC(=O)O)N3c3cc(C(F)(F)F)ccc3OC)CC2)c1 | 41.2%
60 | CN(C)CCNC(=O)c1cccc2cccnc12 | 62%
61 | CC[C@@H]1C(=O)OC[C@@H]1Cc1cncn1C | 45.1%
62 | Nc1nc2c(ncn2COC(CO)CO)c(=O)[nH]1 | 80%
63 | O=c1cc(Nc2ccc3ccccc3c2)[nH]c(=O)[nH]1 | 53.3%
64 | O=C(Cc1ccccc1F)Nc1nc2ccccc2[nH]1 | 38.1%
